Test results published in PubChem BioAssay AID1159580 (chemical genetic matrix, 2015).
Several values for one entry are separate records, joined by “and”; a condition that tells them apart may be missing. Equal entries are not always repeated. In all, about 5,500 compounds went through this assay and about 2,000 (36%) were called active. Inconclusive results (about 18%) are left out. Rule as the data show it: active = normalized growth mostly below about 0.91 (no sharp cut-off); inconclusive = no clear call, values can overlap the other calls; inactive = mostly above about 0.92. The list shows a part of the results.

Test: chemical genetic growth profiling, strain panel (AID 1159580);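 also: tested at 20 µM; growth read once vehicle control cultures reached saturation at 30 °C; 1 = growth at the plate median or of vehicle wells; lower values mean less growth of the strain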
Details: S. cerevisiae deletion strains, growth OD

Measured: normalized growth

O=C(O)CNCP(=O)(O)O
inactive: locus YAL013W, strain DEP1, stronger effect = lower value 0.998 | locus YAL021C, strain ccr4, stronger effect = lower value 1.04 | locus YAL026C, strain drs2, stronger effect = lower value 1.02 | locus YAL030W, strain snc1, stronger effect = lower value 1.02 | locus YBL061C, strain skt5, stronger effect = lower value 1.01 | locus YBR009C, strain hhf1, stronger effect = lower value 1.01 | locus YBR021W, strain FUR4, stronger effect = lower value 0.992 | locus YBR023C, strain chs3, stronger effect = lower value 1.02 | locus YBR171W, strain sec66, stronger effect = lower value 1.04 | locus YBR229C, strain ROT2, stronger effect = lower value 1 | locus YBR231C, strain swc5, stronger effect = lower value 1.02 | locus YBR279W, strain paf1, stronger effect = lower value 1.02 | locus YCL011C, strain gbp2, stronger effect = lower value 1.02 | locus YCL016C, strain dcc1, stronger effect = lower value 1.02 | locus YCL029C, strain bik1, stronger effect = lower value 1.01 | locus YCL061C, strain MRC1, stronger effect = lower value 1.01 | locus YCL069W, strain vba3, stronger effect = lower value 1.02 | locus YCR088W, strain abp1, stronger effect = lower value 1.01 | locus YDL005C, strain med2, stronger effect = lower value 1.03 | locus YDL035C, strain GPR1, stronger effect = lower value 1.02 | locus YDL040C, strain nat1, stronger effect = lower value 1.02 | locus YDL074C, strain BRE1, stronger effect = lower value 1.04 | locus YDL101C, strain DUN1, stronger effect = lower value 1.02 | locus YDL134C, strain PPH21, stronger effect = lower value 1.01 | locus YDL185W, strain tfp1, stronger effect = lower value 1.01 | locus YDL192W, strain arf1, stronger effect = lower value 1.01 | locus YDR001C, strain nth1, stronger effect = lower value 1.01 | locus YDR069C, strain doa4, stronger effect = lower value 1.02 | locus YDR101C, strain arx1, stronger effect = lower value 1 | locus YDR137W, strain rgp1, stronger effect = lower value 1.02 | locus YDR150W, strain NUM1, stronger effect = lower value 0.997 | locus YDR159W, strain sac3, stronger effect = lower value 1.02 | locus YDR162C, strain NBP2, stronger effect = lower value 1 | locus YDR195W, strain ref2 1.01 | locus YDR297W, strain sur2, stronger effect = lower value 1.01 | locus YDR318W, strain mcm21, stronger effect = lower value 1.02 | locus YDR334W, strain swr1, stronger effect = lower value 1.03 | locus YDR335W, strain msn5, stronger effect = lower value 1.02 | locus YDR388W, stronger effect = lower value 1.01 | locus YDR392W, strain spt3, stronger effect = lower value 1.03 | locus YDR502C, strain sam2, stronger effect = lower value 1.01 | locus YEL003W, strain gim4, stronger effect = lower value 1.01 | locus YEL037C, strain rad23, stronger effect = lower value 1.01 | locus YEL061C, strain CIN8 (second series), stronger effect = lower value 1.02 | locus YEL061C, strain CIN8, stronger effect = lower value 0.998 | locus YER015W, strain faa2, stronger effect = lower value 1.02 | locus YER016W, strain bim1, stronger effect = lower value 1.01 | locus YER110C, stronger effect = lower value 1.02 | locus YER111C, strain swi4, stronger effect = lower value 1.01 | locus YER155C, strain BEM2 (second series), stronger effect = lower value 1.02 | locus YER155C, strain BEM2, stronger effect = lower value 1.01 | locus YER167W, strain BCK2, stronger effect = lower value 0.999 | locus YFR010W, strain ubp6, stronger effect = lower value 1.02 | locus YGL078C, strain dbp3, stronger effect = lower value 1.01 | locus YGL086W, strain mad1, stronger effect = lower value 1 | locus YGL167C, strain pmr1, stronger effect = lower value 1.02 | locus YGL173C, strain kem1, stronger effect = lower value 1.01 | locus YGL227W, strain vid30, stronger effect = lower value 1.02 | locus YGL240W, strain doc1, stronger effect = lower value 1.02 | locus YGL248W, strain PDE1, stronger effect = lower value 1.02 | locus YGL253W, strain hxk2, stronger effect = lower value 1.01 | locus YGR078C, strain PAC10, stronger effect = lower value 1.01 | locus YGR135W, strain pre9, stronger effect = lower value 1.02 | locus YGR229C, strain SMI1, stronger effect = lower value 1.02 | locus YGR252W, strain gcn5, stronger effect = lower value 1.01 | locus YHR013C, strain ard1, stronger effect = lower value 1.06 | locus YHR027C, strain rpn1, stronger effect = lower value 1 | locus YHR030C, strain SLT2, stronger effect = lower value 1.01 and 0.97 | locus YHR079C, strain IRE1 (second series), stronger effect = lower value 1.01 | locus YHR079C, strain IRE1, stronger effect = lower value 0.992 | locus YHR094C, strain hxt1, stronger effect = lower value 1 | locus YHR129C, strain ARP1, stronger effect = lower value 1.01 | locus YHR142W, strain chs7, stronger effect = lower value 1.02 | locus YHR200W, strain rpn10, stronger effect = lower value 1.01 | locus YIL066C, strain RNR3, stronger effect = lower value 1.02 | locus YIL073C, strain SPO22, stronger effect = lower value 1.08 | locus YIL125W, strain kgd1, stronger effect = lower value 1.01 | locus YIR030C, strain dcg1, stronger effect = lower value 1.01 | locus YJL092W, strain hpr5, stronger effect = lower value 1.02 | locus YJL095W, strain BCK1 (second series), stronger effect = lower value 1.01 | locus YJL095W, strain BCK1, stronger effect = lower value 1.01 and 0.975 | locus YJL115W, strain asf1, stronger effect = lower value 1.02 | locus YJL129C, strain trk1, stronger effect = lower value 1.03 | locus YJL134W, strain LCB3, stronger effect = lower value 1.01 | locus YJL154C, strain vps35, stronger effect = lower value 1.02 | locus YJL164C, strain tpk1, stronger effect = lower value 1.02 | locus YJL166W, strain qcr8, stronger effect = lower value 1.02 | locus YJL168C, strain set2, stronger effect = lower value 1.01 | locus YJL187C, strain SWE1 (second series), stronger effect = lower value 1.01 | locus YJL187C, strain SWE1, stronger effect = lower value 1.01 | locus YJR043C, strain POL32, stronger effect = lower value 1.01 | locus YJR066W, strain TOR1, stronger effect = lower value 0.926
